Screening data from PubChem.
In the library only some 3.4% were active in any assay of this set; here they are far more common.
NPSR antagonist – neuropeptide S receptor (human) antagonism, cAMP; Q6W5P4; CHO-NPSR cells, cAMP TR-FRET, antagonist mode; Potency, µM (series often up to 38.3 µM), without a hit: at the highest dose activity change, negative = inhibition, hits mostly inhibitors; 220,000 tested, 1% active; further: potency means the concentration at half of the fitted maximal effect; on the % scale 0 is the no-effect control and ±100 the full control effect; nearly all actives have a fitted effect of over 50% in size
Target sequence (Q6W5P4 whole entry, looked up): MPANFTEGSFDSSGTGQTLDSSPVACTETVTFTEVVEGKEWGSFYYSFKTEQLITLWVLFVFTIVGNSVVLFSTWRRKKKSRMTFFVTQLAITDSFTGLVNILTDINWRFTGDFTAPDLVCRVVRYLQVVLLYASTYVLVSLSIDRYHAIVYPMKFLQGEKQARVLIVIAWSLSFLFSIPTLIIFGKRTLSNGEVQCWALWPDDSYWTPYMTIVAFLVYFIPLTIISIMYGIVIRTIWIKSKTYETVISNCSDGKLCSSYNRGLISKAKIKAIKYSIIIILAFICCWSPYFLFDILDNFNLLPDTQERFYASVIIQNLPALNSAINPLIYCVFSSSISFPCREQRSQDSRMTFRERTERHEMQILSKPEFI
HTT cytoprotect – cytoprotection in Huntington HTT-Q103 PC12 cell model; 230,000 tested, 0.14% active; Potency, µM (top dose mostly 56.4 µM), without a hit: cytoprotection (ATP increase), hits mostly activators; PC12 HTT-Q103 induced, cytoprotection, ATP luminescence, 40 h; further: potency means the concentration at half of the fitted maximal effect; % of control where 0% means no effect; nearly all actives have a fitted effect of over 45% in size
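PC12 cells stably carrying ecdysone-inducible Htt exon 1 (Q103)–GFP were induced with 100 nM tebufenozide (final) alongside library compounds in a dose series. Cytoprotection was scored as retained ATP by ATPlite luminescence.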
PNC inhibitor – inhibitors of perinucleolar compartment assembly | PC3M PTB-GFP, PNC prevalence imaging, 16 h; active compounds read low | activity change (PNC), negative = inhibition, % at 10 µM | 140,000 tested, 3.1% active | AID 2417;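 active means readout at or below -70, meaning at least 70% loss of cells showing the perinucleolar compartment, a nuclear body marking cancer cells; inconclusive means readout between -30 and a set limit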;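 further: plate controls were DMSO wells for no effect and camptothecin positive control wells for full effect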
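Compounds are pinned in duplicate onto adhered PC3M cells stably expressing GFP-tagged PTB and incubated 16 h at 37 C. Cells are then fixed, nuclei stained with Hoechst, and PNC-positive cells counted.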
IMPase Li inh – IMPase inhibition in cells with lithium potentiation; 210,000 tested, 0.35% active; CHO-M1 cells, IP1 TR-FRET (IP-One), carbachol + lithium; AID 1457; Potency, µM (doses to about 59.4 µM), for the others: top-dose activity, negative = IMPase inhibition, most hits filed as inhibitors;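 further: IP1 builds up when IMPase is blocked and the TR-FRET signal falls; potency means the concentration at half of the fitted maximal effect; plate controls were basal vehicle for no effect and high inhibitor control for full effect; nearly all actives have a fitted effect of over 50% in size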
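Test compounds were applied to CHO-M1 cells previously cultured for 16–30 h at 2000 per well. A small lithium amount accompanied them; after 30 min at 37C, IP1 was quantified by TR-FRET.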
IMPase inh – IMPase inhibition in cells; P97697; CHO-M1 cells, IP1 accumulation, HTRF TR-FRET ratio; inhibition (IP1 accumulation), % at 46.1 µM; 120,000 tested, under 10 active; active means well fitted curve in the direction sought with a large enough effect in the signal ratio, not every such curve was filed as active; inconclusive means small, poorly fitted or top-dose-only effect, or a change in a side signal; inactive means no such curve, though single readings can be large or run the other way; the % refers to the signal ratio;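 further: cells stimulated with carbachol in lithium chloride buffer; plate controls were DMSO basal wells for no effect and reference inhibitor wells for full effect; higher means more IMPase inhibition seen as more IP1 and lower FRET ratio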
Target sequence (P97697 whole entry, looked up): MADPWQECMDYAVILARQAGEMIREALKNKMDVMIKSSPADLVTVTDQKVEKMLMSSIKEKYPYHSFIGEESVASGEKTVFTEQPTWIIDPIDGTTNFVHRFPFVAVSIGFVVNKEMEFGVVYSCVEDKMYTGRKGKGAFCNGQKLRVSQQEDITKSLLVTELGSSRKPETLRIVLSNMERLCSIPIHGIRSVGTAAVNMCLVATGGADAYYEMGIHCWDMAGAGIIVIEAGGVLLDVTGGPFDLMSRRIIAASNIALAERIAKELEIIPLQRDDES
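In this qHTS, compounds (final up to 46 uM) act on CHO-M1 cells that are then activated through the M1 receptor with carbachol, in pH 7.4 buffer containing 50 mM LiCl, for 30 min. IP1 accumulation is quantified by the IP-One immunoassay.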
HttQ103 aggreg – reduces HttQ103-GFP aggregates in PC12 cells; PC12 HttQ103-GFP aggregates, Acumen cytometry, 40 h; 220,000 tested, 1.1% active; Potency, µM (highest dose often 46.1 µM), without a hit: at the top dose activity change, negative = inhibition, most hits filed as inhibitors; AID 1688; further: potency means the concentration at half of the fitted maximal effect; on the % scale 0 is the no-effect control and ±100 the full control effect; nearly all actives have a fitted effect of over 60% in size
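Ecdysone-promoter PC12 model expressing HTT exon 1 Q103 fused to GFP, induced by tebufenozide at 100 nM final. Compounds titrated; aggregates sized 1–25 µm scored on a 488 nm laser cytometer.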
Numbers without * were called inactive; ? = inconclusive; / = no result given; [ ] = dose if it differs, or a comment. Unless noted, the call rests on the fitted dose curve; in most records, active means well fitted curve in the direction sought with a large enough effect; inconclusive means small, poorly fitted or top-dose-only effect, or another doubt; inactive means no such curve, though single readings can be large; an effect the other way counts as inactive or inconclusive.

SMILES	NPSR antagonist	HTT cytoprotect	PNC inhibitor	IMPase Li inh	IMPase inh	HttQ103 aggreg
Cc1nc2sccc2c(=O)n1N	3%	3.5µM*	/	1%	/	-22%
COC(=O)c1cc(C)sc1NC(=O)C1CC=CCC1C(=O)O (stereo not drawn)	?	4%	51	11µM*	?	1%
CC1CCN(C(=O)Cn2cc(C(=O)C3CC3)c3ccccc32)CC1	-5%	12%[10 µM]	-103*	10%	-3	31%
CC(=O)NC1=C(N(C)C2CCS(=O)(=O)C2)C(=O)c2ccccc2C1=O (stereo not drawn)	-59%	/	-1	21%	/	13µM*
COc1ccc(C2=NOC(C(=O)NCc3cccs3)C2)cc1OC (stereo not drawn)	9%[46.1 µM]	-45%	-12	34%[38.3 µM]	-4	-12%
O=[N+]([O-])c1ccc(Sc2n[nH]c(-c3ccc(Cl)cc3Cl)n2)nc1	-13%[46.1 µM]	0.79µM*	-29	-16%[38.3 µM]	-7	?
CCOC(=O)C(CC)Sc1ncnc2nc[nH]c12 (stereo not drawn)	4%[46.1 µM]	5%[10 µM]	-100*	2%	-7	-1%
CCC(=O)Nc1ccc(C(=O)Cn2ncc(Cl)c(Cl)c2=O)cc1	?	-22%[10 µM]	/	/	/	9%[9.22 µM]
Cc1ccc(O)c(C(=O)c2cnn(C(=O)Cc3csc(C)n3)c2)c1	5%[46.1 µM]	17%[10 µM]	8	6%[38.3 µM]	-5	22µM*
N=c1c2c(n(Cc3ccc(Br)cc3)c3c1CCC3)CCCC2	2%	-38%[10 µM]	-123*	4%	/	?
Cc1ccc(C)c(CSC2=NN3CCCC(=O)N=C3S2)c1	-17%	25%[10 µM]	/	/	/	25%[9.22 µM]
O=C(COc1ccccc1Cl)N(Cc1ccco1)C1CCS(=O)(=O)C1 (stereo not drawn)	-2%[46.1 µM]	15%	-111*	/	8	2%
CN(CCO)C(=O)CCC(=O)Nc1ccc(S(N)(=O)=O)cc1	10%[46.1 µM]	-2%[0.074 µM]	-127*	-25%[38.3 µM]	-6	0%
COc1cccc(Nc2nc(NCCO)c3ccccc3n2)c1	-5%[46.1 µM]	-55%	18	49%[38.3 µM]	7	8.9µM*
O=C(O)/C=C\C(=O)Nc1ccccc1C#Cc1ccc(Br)cc1	13µM*	-20%[10 µM]	?	-7%	0	14%
COC(=O)c1cc(NC(=O)c2c(Cl)cnn2C)cc(C(=O)OC)c1	-6%	10%[0.074 µM]	-101*	5%	/	5%
Cc1ccc(C(=O)Nc2ncc(Cc3ccc(SC(F)F)cc3)s2)cc1	-3%	-71%[10 µM]	-82*	17%	4	?
CC1CCC2(C(=O)O)CCC3(C)C(=CCC4C3(C)CCC3[C@@]4(C)CC(O)C(O)[C@@]3(C)CO)C2C1C (stereo partly drawn)	/	/	/	4%	/	/
COc1cc(-c2c(C#N)c(N)nc3c2CCCC3)cc(OC)c1OC	-19%[46.1 µM]	-18%[10 µM]	-100*	-2%	-9	6%
Cc1ccc2c(c1)C1(C(=O)N2)N2CCCC2C(C(=O)c2ccc3ccccc3c2)C12C(=O)Nc1ccccc12 (stereo not drawn)	-58%	/	/	/	/	/
COc1ccccc1C(=O)C1CCCN(C(=O)CCn2cnnn2)C1 (stereo not drawn)	1%	25%[10 µM]	/	/	/	7%[9.22 µM]
c1ccc(C2=Nn3c(nnc3-c3cccnc3)SC2)cc1	-3%[46.1 µM]	-25%[0.074 µM]	-16	0%[38.3 µM]	-3	20%
COc1cccc(C(=O)NN2C(=S)N(c3ccccc3)C(=O)C2CC(N)=O)c1 (stereo not drawn)	6%	36%[10 µM]	/	/	/	1%[9.22 µM]
Cn1ncc(Br)c1C(=O)NC(=S)N1CCN(c2ccccn2)CC1	17%	14%[10 µM]	25	0%	/	-12%
CC(=O)NS(=O)(=O)c1ccc(NC(=O)COc2ccc(C(=O)c3ccccc3)cc2)cc1	2%	/	-12	-7%	/	-12%
SMILES	NPSR antagonist	HTT cytoprotect	PNC inhibitor	IMPase Li inh	IMPase inh	HttQ103 aggreg
CCOc1cc(/C=N/NC(=O)CSc2nncn2C)ccc1OCc1ccccc1	-4%	/	-96*	-4%	/	16%
Cc1ccc(-n2c(O)c(C=Nc3ccccc3-c3n[nH]c(=S)[nH]c3=O)c3ccccc3c2=O)cc1C	1.3µM*	/	/	6%	/	5%
Cc1onc(-c2ccccc2)c1C(=O)Nc1nnc(N2CCCCCC2)s1	-20%[46.1 µM]	-10%[10 µM]	-108*	12%[38.3 µM]	-4	-25%
COCC(=O)N1CCCC(C(=O)c2ccc(-c3ccccc3)c(F)c2)C1 (stereo not drawn)	-3%	-28%	/	4%	/	-32%
COC(=O)c1sc(S(=O)(=O)NCC(=O)O)c(C(=O)OC)c1C	-49%	/	/	-14%	/	21%
Cc1ccc(OCC(O)Cn2c(NCCc3ccccc3)nc3c2c(=O)[nH]c(=O)n3C)cc1 (stereo not drawn)	-2%[46.1 µM]	-22%[10 µM]	6	5%	2	19%
COc1ccc(/C=N/NC(=O)C2C(=O)NCC2c2ccccc2)c(OC)c1 (stereo not drawn)	-6%	/	39	-1%	/	-10%
O=C1CC(C(=O)Nc2ccccc2)C2(CCCCC2)O1 (stereo not drawn)	0%[46.1 µM]	-7%	3	28%[38.3 µM]	1	-7%
Cc1cc(C)c(S(=O)(=O)Nc2ccc(O)cc2)c(C)c1	-6%[46.1 µM]	-10%	?	-7%[38.3 µM]	13	7%
CCN(C(=O)CCNC(=O)Cn1cnc2ccccc2c1=O)c1cccc(Cl)c1	/	/	/	/	-5	/
O=C(OCC#CCSc1nc2ccccc2o1)c1cc2ccccc2o1	17%	11%[10 µM]	74	11%	9	-6%
